Test results as given in PubChem BioAssay.

assay: modulators of S6 phosphorylation in cells, primary screen, cell-based, A549, cytoblot, luminescence, serum-stimulated (AID 1158); conditions: A549 phospho-S6 cytoblot, 5 h, higher = more signal;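 also: serum-stimulated A549 lung adenocarcinoma cells; signal is phosphorylated S6 detected by cytoblot immunostaining with HRP secondary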

Row | Compound | z-score
1 | CC(C)C(=C=CC[C@H](O)c1ccc(OCCO)cc1)C[C@H](O)c1cc(Cl)cc(Cl)c1O | -0.173
2 | C=C(COC)/C(=C/C[C@@H](OC(=O)c1ccncc1)c1ccc(OCCO)cc1)c1cnc2ccccc2c1 | -0.0567
3 | CC(C)CN1C(=O)[C@@]2(c3ccc([N+](=O)[O-])cc3)CC(=O)N(CC34CC5CC(CC(C5)C3)C4)[C@@H]2c2ccc(CO)cc21 | 2.01
4 | C=C(CCCC)/C(=C/C[C@@H](OC(C)=O)c1ccc(CO)o1)c1cc(C(=O)OC)ccc1OC | 0.476
5 | C=C(C(=O)CC[C@H](OC(=O)c1cccnc1)c1ccc(CO)o1)C(C)C | -0.143
6 | CCOc1cc(C(O)C2C=CC3C(=O)N(C4CCCCC4)C(=O)C3N2Nc2ccc(OC)cc2)ccc1O (stereo unspecified) | -0.089
7 | CN(C)CCCNC(=O)[C@@H]1c2ccccc2C(=O)N(CC23CC4CC(CC(C4)C2)C3)[C@H]1c1ccc(CO)cc1 | -0.245
8 | NC(=O)N1C(=O)C2C(C1=O)C1C=C(CCCO)C2C(c2cccs2)N1Cc1cc2c(cc1Br)OCO2 (stereo unspecified) | 0.413
9 | [N-]=[N+]=NCc1ccccc1[C@H]1OC(c2ccc(OCCCO)cc2)=N[C@@]1(CCS(=O)(=O)c1ccccc1)C(N)=O | 0.273
10 | CC(C)(C)OC(=O)CC[C@]1(C(=O)O)N=C(c2ccc(OCCCO)cc2)O[C@H]1c1ccccc1 | 0.733
11 | COc1ccc([Si](C)(C)[C@@H]2[C@@H](CCO)O[C@]3(C(=O)N(Cc4cccc(N5C(=O)c6cccc7cccc5c67)c4)c4ccccc43)[C@H]2C)cc1 | 0.0181
12 | COC1(C)CN(Cc2ccccc2Br)[C@H](/C=C/c2ccccc2)[C@H](Cc2ccccc2)O1 (stereo partly specified) | 0.52
13 | CN(C)C(=O)[C@@]1(Cc2ccccc2N=[N+]=[N-])COC(c2ccc(OCCCO)cc2)=N1 | 0.685
14 | CC(C)N1CC=CC23O[C@@H]4C=CCCOC(=O)C4[C@H]2C(=O)N(CCO)[C@@H]3C1=O (stereo partly specified) | 0.468
15 | C=C[C@@H](C)[C@H](OC(=O)Nc1ccc(SC)cc1)c1ccc(OCCO)cc1 | 2.17
16 | COC(=O)[C@@]1(Cc2ccc(OC)cc2)[C@H]2c3cc(C(=O)N(C)C)n(CCc4c[nH]c5ccc(O)cc45)c3C[C@H]2CN1C(=O)c1ccccc1 | 0.092
17 | COc1cc2c(cc1OC)CN(C(=O)[C@H]1[C@@H]3C(=O)O[C@@H](c4ccccc4)[C@@H](c4ccccc4)N3[C@@H](c3ccc(OCCO)cc3)[C@]13C(=O)Nc1ccc(C#CCCO)cc13)CC2 | 0.142
18 | COc1cc(CO)cc(I)c1O[C@H]1C=C(C(=O)NCCO)C[C@@H](N(CC2CCCCC2)C(=O)c2ccc(C(F)(F)F)cc2)[C@@H]1O | 0.597

Row | Compound | z-score
19 | COC(=O)[C@@]1(Cc2ccc(F)cc2)[C@H]2c3cc(C(=O)N4CCCC4)n(CCc4c[nH]c5ccc(OC)cc45)c3C[C@H]2CN1C(=O)c1ccccc1 | 1.03
20 | COCC(=C=CC[C@H](O)c1ccc(OCCO)cc1)C[C@H](O)COCc1ccccc1 | 0.974
21 | CC=CC(O)C1C=CC2C(=O)N(C)C(=O)C2N1N1CCCCC1 (stereo unspecified) | -1.01
22 | [N-]=[N+]=NCc1ccccc1C[C@]1(C(=O)NCC(O)CO)N=C(c2ccc(OCCCO)cc2)O[C@H]1c1ccccc1CN=[N+]=[N-] (stereo partly specified) | 1.67
23 | NCCCCCCNC(=O)[C@H]1C[C@H]2C(=O)N[C@@H](Cc3ccccc3)C(=O)N2[C@H]1c1ccc(O)cc1 | 0.316
24 | CCCCC(=C=CC[C@@H](O)c1ccc(OCCO)cc1)C[C@@H](O)COCc1ccccc1 | 1.95
25 | O=C(O)[C@]1(Cc2ccccc2)N=C(c2ccc(OCCCO)cc2)O[C@@H]1c1ccccc1 | -0.174
26 | CC(C)C(=C=CC[C@@H](O)c1ccccc1OCCO)C[C@@H](O)COCc1ccccc1 | 0.86
27 | O=C1O[C@@H](c2ccccc2)[C@@H](c2ccccc2)N2[C@@H](c3ccc(O)cc3)[C@]3(C(=O)Nc4ccccc43)[C@@H](C(=O)Nc3nc4ccccc4s3)[C@H]12 | -0.132
28 | O=C(N1CCCCC1)[C@@]1(Cc2ccccc2)COC(c2ccc(OCCCO)cc2)=N1 | -0.666
29 | CO[C@H]1O[C@H](CO)[C@@H](OC(=O)Nc2ccc(C(F)(F)F)cc2)[C@H](OC(=O)Nc2ccc3c(c2)OCO3)[C@H]1OC(=O)Nc1ccc2c(c1)OCO2 | -0.388
30 | COc1cc(CO)cc(I)c1O[C@H]1C=C(C(=O)NCCO)C[C@@H](NCc2ccccc2F)[C@@H]1O | 0.51
31 | CCCNC(=O)[C@@]1(c2ccc([N+](=O)[O-])cc2)CC(=O)N(C2CCCCC2)[C@@H]1c1ccc(CO)cc1I | -0.275
32 | CCOC(=CC(=O)OC)CC(O)c1cccc(Cl)c1 (stereo unspecified) | 0.979
33 | Cc1ccc(S[C@]2(C(=O)NC(C)C)CC(=O)N(Cc3ccccc3C(F)(F)F)[C@@H]2c2ccc(CO)cc2I)cc1 | 2.05
34 | CO[C@H]1O[C@H](CO)[C@@H](OC(=O)c2ccc(Br)cc2)[C@@H]2OC(=O)[C@@H](Cc3ccc4ccccc4c3)C/C=C/C[C@H](Cc3ccc4ccccc4c3)C(=O)O[C@@H]12 | 1.74
35 | COC(=O)[C@@]1(Cc2ccc(OC)cc2)[C@H]2c3cc(C(=O)N(C)C)n(Cc4nc5ccccc5[nH]4)c3C[C@H]2CN1C(=O)c1ccccc1 | 0.123
36 | COCCCNC(=O)[C@]1(Cc2ccccc2N=[N+]=[N-])N=C(c2ccc(OCCCO)cc2)O[C@@H]1c1ccccc1N=[N+]=[N-] | 0.105
